High-throughput results as filed in PubChem.
KB-3-1 tox: qHTS assay for MDR1-selective chemotherapeutics: Primary screen using the parental adenocarcinoma cell KB-3-1. Potency, µM (series often up to 46.1 µM), hits mostly cytotoxic. AID 1347075, 2019. 1.4% of 400,000 active. KB-3-1 viability, CellTiter-Glo ATP luminescence, 72 h; note: % is set by controls: 0 for no effect and ±100 for the full control effect; nearly all actives have a fitted effect of over 60% in size
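Screening of KB-3-1 cells (DMEM, 10% FBS, phenol-red free) ran from lowest to highest compound concentration; after 72 h at 37 °C viability was read luminescently and curves fitted.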
SW480 rerep: A quantitative high throughput screen for small molecules that induce DNA re-replication in SW480 colon adenocarcinoma cells | SW480 DNA re-replication, Hoechst DNA content imaging, 48 h | Potency, µM (doses to about 46.1 µM), for inactives: at the highest dose re-replication activation, usual class: activators | 1.8% of 340,000 active; note: % of control where 0% means no effect; nearly all actives have a fitted effect of over 55% in size
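Quantitative HTS format with DMSO vehicle controls; 48 hr drug incubation at 37 C, then 40 min Hoechst staining and scanning imager measurement at 405 nm excitation.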
KB-V1 MDR tox: qHTS assay for MDR1-selective chemotherapeutics: Primary screen using the drug-selected MDR subline cells KB-V1; KB-V1 MDR cells viability, CellTiter-Glo, 72 h; Potency, µM (top dose mostly 46.1 µM), actives largely listed as cytotoxic; 3.4% of 400,000 active; note: % is set by controls: 0 for no effect and ±100 for the full control effect; nearly all actives have a fitted effect of over 60% in size
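KB-V1, DMEM (no phenol red) + 10% FBS; cpd pin-transferred, titration series; 72 h, 37 degrees C; CellTiter-Glo, luminescence. Data normalized, curve-fit.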
VP16 counter: VP16 counterscreen qHTS for inhibitors of ROR gamma transcriptional activity; Drosophila S2 Gal4-VP16 UAS-luciferase, luminescence, 20 h; Potency, µM (doses to about 53.6 µM), for the others: top-dose activity, negative = inhibition, actives largely listed as inhibitors; 3.5% of 310,000 active;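 note: Gal4-VP16 expression switched on by copper sulfate through the metallothionein promoter; % is set by controls: 0 for no effect and ±100 for the full control effect; nearly all actives have a fitted effect of over 50% in size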
MCF10A rerep: A quantitative high throughput screen for small molecules that induce DNA re-replication in MCF 10a normal breast cells. MCF 10A DNA re-replication, Hoechst nuclear intensity, 48 h. Potency, µM (doses to about 46.1 µM), without a hit: at the highest dose activity, positive = re-replication, most hits filed as activators. 2.9% of 350,000 active. AID 624296, 2012; note: % of control where 0% means no effect; nearly all actives have a fitted effect of over 50% in size
RORgamma inh: qHTS for inhibitors of ROR gamma transcriptional activity; Nuclear receptor ROR-gamma (Mus musculus), P51450; 5.4% of 310,000 active; Potency, µM (titrated, usually from 53.6 µM), for the others: at the highest dose activity change, negative = inhibition, hits mostly inhibitors; AID 2551, 2010; Drosophila S2 Gal4-RORgamma UAS-luciferase reporter, 20 h; note: % is set by controls: 0 for no effect and ±100 for the full control effect; nearly all actives have a fitted effect of over 60% in size
Target sequence (P51450 whole entry, looked up, the tested form may be a part): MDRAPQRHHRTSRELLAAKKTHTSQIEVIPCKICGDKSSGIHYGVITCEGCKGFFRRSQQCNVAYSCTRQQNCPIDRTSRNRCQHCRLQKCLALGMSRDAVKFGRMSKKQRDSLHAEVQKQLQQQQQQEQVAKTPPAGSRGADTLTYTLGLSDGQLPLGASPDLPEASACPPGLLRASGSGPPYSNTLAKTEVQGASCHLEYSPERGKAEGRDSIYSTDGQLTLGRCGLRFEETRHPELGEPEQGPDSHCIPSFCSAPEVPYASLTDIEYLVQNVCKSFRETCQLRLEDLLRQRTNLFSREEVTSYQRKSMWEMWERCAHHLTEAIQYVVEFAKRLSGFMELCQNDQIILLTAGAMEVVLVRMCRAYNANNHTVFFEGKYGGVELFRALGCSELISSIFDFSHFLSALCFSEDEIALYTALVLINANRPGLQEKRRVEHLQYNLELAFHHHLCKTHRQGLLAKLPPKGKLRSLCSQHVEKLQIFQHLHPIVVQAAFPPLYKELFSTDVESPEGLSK
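Luminescence from a UAS-regulated Photinus luciferase reporter in stably transfected Drosophila Schneider cells is measured; decreased signal marks ROR gamma inhibition. Fusion expression is induced by 700 uM copper sulfate for 20 hr.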
Numbers without * were called inactive; i = inactive; ? = inconclusive; . = no result shown; ! = repeats disagree; [ ] = remark or other dose. An excerpt weighted towards active compounds, which were near 10% of everything screened. Calls come from the whole dose curve; as a rule, active = well fitted curve in the direction sought with a large enough effect; inconclusive = small, poorly fitted or top-dose-only effect, or another doubt; inactive = no such curve, though single readings can be large; an effect the other way counts as inactive or inconclusive. Potency is the fitted concentration of half-maximal effect.

SMILES	KB-3-1 tox	SW480 rerep	KB-V1 MDR tox	VP16 counter	MCF10A rerep	RORgamma inh
Cc1ccc(CCNC(=O)C2CC(c3cc(C(F)(F)F)cc(C(F)(F)F)c3)=NO2)cc1 (stereo not drawn)	i	1.7%	?	8.2%	7.8%	-12.6%
COc1ccc(CNC(=O)COC(=O)CC2CC3CCC2C3)cc1OC (stereo not drawn)	i	1.5%	i	-16.8%	0.9%	26.4%
Cc1cc(C)n(-c2nc3ccccc3nc2N2CCN(c3cccc(C(F)(F)F)c3)CC2)n1	i	.	i	.	.	.
CC(C)(C)NC[C@H](O)c1cc(O)cc(O)c1	.	-13.4%	.	0.6%[17 µM]	8.1%	7.2%[16.9 µM]
CC(C)(C)C1CCc2onc(C(=O)N3CCOCC3)c2C1 (stereo not drawn)	i	-1.8%	20.6µM*	18.7%	19.1%	-1.7%
COCCN1C=C(C(=O)OC)C(c2ccc3c(c2)OCO3)C(C(=O)OC)=C1	i	0.1%	?	2.0%	-21.5%	?
CN1CCN(c2ncc3nc(-c4cccc(C#N)c4)c(=O)n(CCC#N)c3n2)CC1	.	.	.	-9.8%	.	-4.3%
O=C(C=Cc1ccccc1)c1ccc([N+](=O)[O-])cc1	i	16.4µM*	i	.	159.9%	.
COc1ccccc1-n1cc(-c2ccccc2)c2c(=S)nc[nH]c21	i	-9.7%	?	1µM*	?	1µM*
COc1cccc(NC(=O)Cn2c(=O)n(-c3cccc(OC)c3)c(=O)c3sc4ccccc4c32)c1	i	.	i	.	.	.
Cc1onc(-c2ccccc2Cl)c1C(=O)Nc1sc2c(c1C(N)=O)CCC(C)C2 (stereo not drawn)	?	?	23.1µM*	-3.7%	29.4%	?
CC(C)C1COC(c2cccc3ccccc23)=N1 (stereo not drawn)	i	?	?	?	-7.1%	20µM*
c1ccc(-c2nc(N3CCOCC3)c3ccccc3n2)nc1	i	?	?	5.62µM*	?	2.51µM*
Cc1nn(C)c(C)c1S(=O)(=O)N(CC(=O)NC1CCCCCC1)c1ccc(C(C)C)cc1	i	-1.6%	i	1.3%	11.6µM*	-14.1%
CCCCNc1c(-c2ccc(OC)c(SC(C)CC)c2)nc2ccc(C)cn12 (stereo not drawn)	?	12.8%[9.22 µM]	18.4µM*!	.	?	.
Cc1ccc(C)c(NC(=O)CC2NCCNC2=O)c1 (stereo not drawn)	?	.	i	.	.	.
Cc1c(NS(=O)(=O)c2cccs2)cccc1-c1nc2cccnc2s1	i	-13.1%	i	27.6%	-2.7%	31.3%
O=C(CSc1nc2ccccc2s1)NNC(=S)Nc1ccccc1	i	?	i	4.47µM*	?	1µM*
S=c1[nH]cnc2sc(Nc3ccccc3)nc12	i	?	i	2.51µM*	19.5%	1µM*
Cc1ccc(C(=O)NNC(=S)Nc2cccc3ccccc23)s1	i	0.7%[9.22 µM]	i	-14.3%	9.3%	0.794µM*
CCCOP(=O)(OCCC)c1c([N+](=O)[O-])cc(C(F)(F)F)cc1[N+](=O)[O-]	?	18.4µM*	?	26.7%	?	-30.8%
C=CCNC(=S)N/N=C(\C)c1cc(OC)c(OC)c(OC)c1	i	-12.6%	14.6µM*	4.47µM*	-8.1%	2µM*
Cc1ccc(C)c(-c2nnc(NC(=O)Cc3ccccc3)o2)c1	i	-0.4%	i	1.12µM*	-6.2%	1µM*
CCCCn1nnnc1C(c1cc2ccccc2o1)N(CCN(C)C)Cc1ccccc1 (stereo not drawn)	?	.	i	.	.	.
Cc1ccc(C)c(NC(=O)CSc2nc(=O)n(Cc3ccccn3)c3c2CCC3)c1	i	.	i	.	.	.
SMILES	KB-3-1 tox	SW480 rerep	KB-V1 MDR tox	VP16 counter	MCF10A rerep	RORgamma inh
CC(=O)Nc1cccc(NC(=O)c2ccc(C(=O)Nc3cccc(NC(C)=O)c3)nc2)c1	i	-19.4%	i	-14.7%	2.4%	-7.3%
C=CCNC(=O)C1CC1(c1ccccc1)c1ccccc1 (stereo not drawn)	i	-97.3%	18.4µM*	-27.3%	2.6%	-2.3%
COc1cc(/C=C/C(=O)c2c(O)ccc3c(C)cc(=O)oc23)ccc1O	?	4.0%	?	?	16.1%	12.6µM*
O=C(/C=C/c1ccc2c(c1)OCCCO2)c1ccccc1O	i	-4.7%	?	?	?	?
CCCOc1ccccc1C1C(C(=O)OC)=CN(C(C)C)C=C1C(=O)OC	?	?	i	-16.6%	?	9.6%
CC(=O)c1ccc(C(=O)Nc2nnc(-c3ccc(Cl)cc3)o2)cc1	?	?	i	2.51µM*	13.2%	-34.8%
C#CCOCCOCCOCCNc1nc(N2CCN(C(=O)CCCCCCCCCCNC(=O)[C@@H](CCSC)n3cc(CCO)nn3)CC2)nc(N2CCN(C(=O)CCCCCCCCCCNC(=O)[C@H]([C@@H](C)CC)n3cc(CCCCN=C(N)N)nn3)CC2)n1	16.4µM*	-7.2%	?	.	-10.4%	.
COc1ccc2cc(C(N)=O)/c(=N\NC(=O)c3ccccc3)oc2c1	i	-5.0%	i	?	-3.5%	12.6µM*
CCCCc1nnc(NC(=O)C23CC4CC(CC(NC(C)=O)(C4)C2)C3)s1	i	-1.7%	i	0.2%	1.0%	0.7%
Cc1ccc(NC(=O)CCN2CCN(C/C=C/c3ccccc3)CC2)cc1C	i	7.4%	3.26µM*	-19.4%	?	18.1%
Cc1ccc(Nc2nc3ccccc3s2)c(C)c1	i	-2.1%	i	?	?	?
CSc1nc(NCCOC(C)=O)c(C#N)c(-c2ccc(C(C)(C)C)cc2)n1	i	.	i	.	.	.
FC(F)Sc1ccc(-n2cc(-c3ccc(Cl)cc3)[n+]3c2CCC3)cc1	18.4µM*	1.4%	i	-21.8%	3.4%	-7.7%
S=C1NC(c2ccccc2)=CC(c2ccccc2)N1 (stereo not drawn)	i	-2.9%	i	11.2µM*	?	3.55µM*
CCOc1ccc(/C=N/NC(=O)c2c(C)n(C)c3ccc(OC)cc23)cc1	8.2µM*	?	13µM*	-4.6%	11.6µM*	?
COc1cccc(CN(C)C(=S)Nc2cccc(C)c2)c1	i	4.9%	?	?	-0.4%	11.2µM*
CC1=C(C(=O)Nc2ccccc2)C(c2ccncc2)C(C#N)=C(SCC(=O)NC2CC2)N1 (stereo not drawn)	i	-2.6%	i	-7.8%	-6.2%	-12.0%
